# Bioassay records (PubChem BioAssay)
# M1 antag = human CHRM1 antagonism | inhibition, % at 3 µM | CHO-K1 hM1, Fluo-8 calcium fluorescence, ACh EC80 antagonist | P11229 | hit rate 1.3% among 360,000 | AID 588852;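 active means percent inhibition above its own plate's cutoff, namely the mean of that plate's compound wells plus 3 SD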;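 further: peak over basal fluorescence ratio during 140 s after agonist addition; 0% = ACh EC80 plus DMSO and 100% = DMSO alone without agonist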
# Target sequence (P11229 whole entry, looked up): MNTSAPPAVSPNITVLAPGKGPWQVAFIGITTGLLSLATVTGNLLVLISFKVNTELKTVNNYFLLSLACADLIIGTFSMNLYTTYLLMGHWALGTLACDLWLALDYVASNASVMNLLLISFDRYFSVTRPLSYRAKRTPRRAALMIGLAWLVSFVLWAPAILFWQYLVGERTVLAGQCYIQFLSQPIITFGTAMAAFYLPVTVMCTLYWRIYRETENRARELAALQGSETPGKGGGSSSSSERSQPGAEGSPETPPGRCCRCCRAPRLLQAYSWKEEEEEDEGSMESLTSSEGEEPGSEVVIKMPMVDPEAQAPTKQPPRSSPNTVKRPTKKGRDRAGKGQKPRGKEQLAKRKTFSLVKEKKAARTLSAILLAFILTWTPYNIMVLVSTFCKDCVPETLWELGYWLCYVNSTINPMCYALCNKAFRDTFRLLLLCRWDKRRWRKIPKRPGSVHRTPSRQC
# M1 PAM = potentiates human M1 receptor response to acetylcholine. activation, % at 3 µM. hit rate 0.088% among 360,000. P11229. CHO-K1 hM1, Fluo-8 calcium fluorescence, ACh EC20; 0% = ACh EC20, 100% = maximal ACh. AID 588819; in the data active means activation above about 19%, passing the limit was not always enough
# CHO-K1 Ca antag = counter-screen for M1 antagonists: effect in parental CHO-K1 cells. ATP-induced calcium, Fluo-8 fluorescence. inhibition, % at 3 µM. hit rate 0.6% among 360,000;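 active means inhibition above a per-plate cutoff, the plate's mean sample inhibition plus 3 SD, cut at about 24% in these data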;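 further: 0% = DMSO plus EC80 ATP and 100% = DMSO alone without ATP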
# CHO-K1 Ca ag = nonselective activator or artifact in parental CHO-K1 cells. activation, % at 3 µM. hit rate 0.48% among 360,000. Fluo-8 calcium fluorescence; scaled to maximal ATP response, vehicle zero; in the data active means activation above about 15%;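 further: untransfected CHO-K1 host cells lacking M1 receptor as counterscreen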
# CHRM1 agonist = human M1 muscarinic receptor agonism; P11229; CHO-K1 hM1, Fluo-8 calcium fluorescence, agonist mode; 0% DMSO, 100% acetylcholine EC100; hit rate 0.33% among 360,000; AID 588814; activation, % at 3 µM;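 active means activation above the run's mean compound activation plus 3 SD, cut at about 16% in these data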;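 further: peak over basal fluorescence ratio within a 140 s kinetic read after compound addition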
# M1 PAM parental = M1 PAM counterscreen hit in parental CHO-K1 cells | ATP EC20, Fluo-8 calcium fluorescence; 0% at ATP EC20, 100% at ATP max | activation, % at 3 µM | hit rate 0.02% among 360,000 | AID 602247;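 active means activation above the run cutoff, the mean activation of all test compounds plus 3 SD, cut at about 40% in these data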;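 further: peak over basal fluorescence ratio in a 140 s read after ATP addition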
# * marks the source's active call; other numbers are inactive results; . = no result given. This is a sample that favours compounds with a hit; in the whole collection about 2.4% have one here.
SMILES,M1 antag,M1 PAM,CHO-K1 Ca antag,CHO-K1 Ca ag,CHRM1 agonist,M1 PAM parental
CCCC(C)C(=O)Nc1ncc(S(=O)(=O)c2ccc([N+](=O)[O-])cc2)s1 (configuration not stated),28,-5,14,36*,40*,6
Cc1ccc(NC(=S)NC(=O)c2ccc(Br)o2)c(C)c1,-7,11,9,19*,-12,3
Cc1cc(C)nc(/N=C(\N)Nc2ccc(OCc3ccccc3)cc2)n1,89*,-41,89*,91*,70*,-12
O=C(CCCN1CCC(C(=O)c2ccc(F)cc2)CC1)c1ccc(F)cc1,89*,-28,-4,4,-9,9
O=C(CSc1nnc(NC2CCCCC2)s1)Nc1ccc2c(c1)C(=O)c1ccccc1C2=O,1,9,-3,0,3,0
COc1ccccc1CNS(=O)(=O)c1c(C(=O)N2CCCCC2)c(C)n(C)c1C,-13,15,-19,2,-2,12
O=C(OCCNc1nc(-c2ccccc2)nc2ccccc12)c1cccnc1,-2,8,1,4,-7,3
Cc1cccc(NC(=O)CSc2nnc(-c3cnccn3)n2Cc2ccco2)c1,18,-9,29*,-1,-2,-8
Oc1ccccc1N=Cc1c(O)ccc2ccccc12,7,3,8,13,22*,-2
Cc1noc(C)c1S(=O)(=O)Nc1c(C)n(C)n(-c2ccccc2)c1=O,3,5,31*,0,-1,-6
CCOC(=O)[C@]12CCC=C1N(Cc1ccccc1)C(=O)[C@H](CC(=O)NCC13CC4CC(CC(C4)C1)C3)C2,.,.,-17,0,.,16
Oc1ccc2ccccc2c1C=Nc1ccccc1Br,-25,13,-15,2,-2,21
CCC(C)N(C(=O)Cn1c(Cl)nc2c1c(=O)n(C)c(=O)n2C)C1CCS(=O)(=O)C1 (configuration not stated),-5,1,7,1,2,-20
Cc1c(C(=O)NCc2cccc([N+](=O)[O-])c2)sc(=O)n1Cc1ccccc1F,67*,-33,1,5,-9,19
CCOc1nc(OCC)c2[nH]c(C(=O)O)c(Br)c2n1,-10,10,-11,0,-1,12
CN(C)CCNC(=O)c1cccc(S(=O)(=O)Nc2ccc(F)cc2)c1,6,1,10,0,-10,-7
O=C(NCCOc1ccccc1)c1ccccc1NC(=O)C1CCCO1 (configuration not stated),-3,7,2,18*,-5,8
CCc1ccc(CNn2cnnc2SCC(=O)NC(C)(C)C)cc1,0,-1,15,0,-2,-4
COc1ccc(-c2nc3ccc(Cl)cn3c2Cc2cccc(F)c2)cc1OC,-4,-7,-13,1,-3,9
Cc1nc2sccn2c(=O)c1S(=O)(=O)NCC1CCN(Cc2ccccc2Cl)CC1,39*,-36,-17,1,-14,17
COc1ccc(CCN(C)C(=O)Cc2ccc(-c3ccccc3)cc2)cc1OC,10,-6,24*,12,2,-26
Cc1ccc(C(=O)Cn2cnc3ccccc3c2=O)cc1,-24,-5,-16,0,-2,30
Cc1ccc(F)cc1CNC(=O)c1cc(COc2ccc3ncccc3c2)on1,39*,-26,17,14,1,-1
C[C@H](O)[C@@H]1C(=O)N2CCc3ccc(-c4ccccc4)cc3[C@@H]2C[C@@H]1N(C)C(=S)Nc1ccc(F)cc1,1,13,3,1,9,-4
O=C1Nc2ccc(Br)cc2C1(O)c1ccc(F)cc1 (configuration not stated),10,-4,8,2,-7,-12
CCc1cc(OCCCCNCc2ccccc2)ccc1Cl,30,-24,2,17*,-2,26
COc1ccc(CNCCc2ccc(Cl)cc2)cc1OCc1ccccc1,14,-3,8,14,0,3
CCc1nnc(NC(=O)CCC(=O)N2CCN(Cc3ccc(F)cc3)CC2)s1,-9,-2,-3,0,16*,-8
